Experimental data from PubChem BioAssay AID504660 (National Center for Advancing Translational Sciences (NCATS), 2011).
“And” between values parts separate entries of the source, which are not always exact repeats. Equal entries are not always repeated. In all, about 360,000 compounds went through this assay and about 3,700 (1%) were called active. Rule as the data show it: active = activation above about 30%; inactive = the rest. Many of the other results were omitted from the sample, so actives are more common in it than they were.
Also: 0% is about no effect.

The molecules below were run against D(1A) dopamine receptor (Homo sapiens) (UniProt P21728) (assay: Allosteric Agonists of the Human D1 Dopamine Receptor: qHTS). Conditions: HEK293 T-REx D1 cells, calcium flux, agonist mode; at 2 µM; hits give high values.
Sequence of D(1A) dopamine receptor (Homo sapiens) (P21728 whole entry, looked up): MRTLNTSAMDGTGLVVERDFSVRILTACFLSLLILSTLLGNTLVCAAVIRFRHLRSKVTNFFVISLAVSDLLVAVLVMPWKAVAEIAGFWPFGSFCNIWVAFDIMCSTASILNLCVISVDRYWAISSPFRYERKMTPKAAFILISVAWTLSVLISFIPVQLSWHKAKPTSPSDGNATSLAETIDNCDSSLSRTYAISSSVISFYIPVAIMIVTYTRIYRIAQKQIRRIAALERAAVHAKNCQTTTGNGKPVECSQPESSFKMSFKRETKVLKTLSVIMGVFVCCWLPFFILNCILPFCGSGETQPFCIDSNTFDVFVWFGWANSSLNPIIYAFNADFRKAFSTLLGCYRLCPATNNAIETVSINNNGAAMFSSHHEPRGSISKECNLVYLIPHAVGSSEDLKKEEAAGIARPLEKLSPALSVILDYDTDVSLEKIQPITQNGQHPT
Method in brief: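 Inducible HEK293 T-REx D1 cells, force-coupled to calcium signalling, were plated at 4000 cells/well with tetracycline and held overnight at 30 C. After no-wash calcium dye loading, compound-evoked calcium rise over 180 s flagged agonists.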
`CCN(Cc1ccccc1)C(=O)c1cn(-c2cccc(OC)c2)c(=O)c2ccccc12` was tested, and the activation was 0.204% (inactive). In the case of `O=C(c1ccc2c(c1)N(Cc1ccccc1)C(=O)c1ccccc1S2(=O)=O)N1CCCC1`, the activation is reported as 0.455% (inactive). In the case of `Cc1ccc(Nc2c(-c3ccc(C)cc3)nc3cnccn23)cc1`, the activation is reported as 3.9% (inactive). With `Cc1cc(S(=O)(=O)c2cc3ccc(O)c(C)c3oc2=O)ccc1F` the activation was 56.6% (active). In the case of `CNCC[C@H](Oc1ccc(C(F)(F)F)cc1)c1ccccc1`, the activation is reported as 111% (active). With `CC1CN(C(=O)CN2C(=O)NC(C)(c3ccccc3)C2=O)CC(C)O1` (centres undefined) the activation was 0.601% (inactive). In the case of `Cc1ccc(C2(C)NC(=O)N(CC(=O)Nc3ccccc3C(=O)N3CCCCC3)C2=O)cc1` (centres undefined), the activation is reported as 10.7% (inactive). `CC(C)N(Cc1ccccc1)C(=S)Nc1ccc(OC(F)F)cc1` was tested, and the activation was 15.8% (inactive). `Cc1cccc(N2CCN(S(=O)(=O)c3ccc4[nH]c5c(c4c3)CCCCC5)CC2)c1C` was tested, and the activation was 2.57% (inactive). With `COc1cc(NC(=O)c2cc3ccc4cccnc4c3[nH]2)cc(OC)c1OC` the activation was -0.0279% (inactive). For `Cc1cccc(C)c1Nc1c(-c2ccccc2O)nc2ncccn12`, the activation was -0.792% (inactive) and 1.73% (inactive). In the case of `CN(C)CCCN(C(=O)c1ccc(S(=O)(=O)N2CCCCCC2)cc1)c1nc2ccc(Br)cc2s1`, the activation is reported as 42.8% (active). With `O=S(=O)(Nc1ccccc1N1CCOCC1)c1ccc(Cl)s1` the activation was 0.142% (inactive). `Cc1ccc(Nc2nc(CSc3nnnn3-c3ccccc3)cc(=O)[nH]2)cc1` was tested, and the activation was 0.0289% (inactive). With `CCOC(=O)c1ccc(NC(=O)CCS(=O)(=O)c2ccc(C)cc2)cc1` the activation was 1.55% (inactive). `Cc1ccc(-c2nnc3c4ccccc4c(C)nn23)cc1NC(=O)c1cccc(Br)c1` was tested, and the activation was -0.644% (inactive). With `CCOc1ccc(NC(=O)Cn2cc(C(=O)c3ccc(C)cc3)c(=O)c3cc4c(cc32)OCCO4)cc1` the activation was 4.93% (inactive). `Cc1ccc(NC(=O)NC(C)c2c(-n3cccc3)sc(C)c2C)c(C)c1` (centres undefined) was tested, and the activation was -1.09% (inactive). With `Cc1ccc(Cl)cc1N1CCN(C(=O)c2cccc3c(=O)c(C)c(-c4ccccc4)oc23)CC1` the activation was 34.3% (active). With `CCCN(CCC)S(=O)(=O)c1ccc(C(=O)N2CC3CCC(CC3)C2)cc1` the activation was 37.1% (active). For `CCOC(=O)c1cc(-c2ccccc2)n(CCC(=O)Nc2ccccc2CC)c1C`, the activation was 5.65% (inactive). `CCC(=O)N1c2ccccc2CC1C(=O)N1CCN(c2cccc(OC)c2)CC1` (centres undefined) was tested, and the activation was -0.217% (inactive). In the case of `O=C(COC(=O)c1c2c(nc3ccccc13)CCCC2)c1ccc(Br)s1`, the activation is reported as 8.91% (inactive). With `COc1cc(=O)[nH]c(=O)n1C(=O)Cc1ccccc1` the activation was 3.4% (inactive). With `N#CN1CCC(NC(=O)c2ccc(F)cc2)CC1` the activation was 3.29% (inactive). With `Cc1ccc(OCCNC(=O)CCNS(=O)(=O)c2ccc(Br)cc2)cc1` the activation was 74% (active). With `Cc1cccc2sc(N(CCCN(C)C)C(=O)CCS(=O)(=O)c3ccccc3)nc12` the activation was 44.5% (active). In the case of `Cc1cccc(NC(=O)c2ccc(F)c(S(=O)(=O)N(C)C3CCCCC3)c2)c1`, the activation is reported as 0.598% (inactive). With `CCCn1c2ccccc2c2cnn(CC(=O)N(CC)c3cc(C)ccc3C)c(=O)c21` the activation was 3.04% (inactive). `CC(C)c1ccc(OCC(O)CN2CCN(c3ccccn3)CC2)cc1` (centres undefined) was tested, and the activation was 2.28% (inactive). For `COc1ccccc1Nc1c2c(nc3ccc(NC(=O)/C=C/c4cc(OC)c(OC)c(OC)c4)cc13)CCCC2`, the activation was -0.5% (inactive). `COc1ccc(C(=O)C2CCCN(Cc3cccn3-c3ccccn3)C2)c(C)c1` (centres undefined) was tested, and the activation was 34% (active). In the case of `C=C(Br)Cn1c(CCCC)nc2ccccc21`, the activation is reported as 2.85% (inactive). With `COc1ccccc1N1CCN(C(CNC(=O)C(=O)NCc2ccc(C)cc2)c2cccnc2)CC1` (centres undefined) the activation was 3.64% (inactive). For `Cc1cccc(NC(=O)Cn2nc(-c3ccc(Cl)cc3)c3ccccc3c2=O)c1`, the activation was 35.9% (active). In the case of `Cc1ccc(CNC(=O)c2cccc3c2C(=O)c2ccc(N4CCC(C)CC4)cc2S3(=O)=O)cc1`, the activation is reported as 179% (active). For `CN(C)c1ccc(/C=C2\NC(=S)N(Cc3ccccc3)C2=O)cc1`, the activation was 203% (active). For `Cc1cc(C(=O)Nc2cccc(C(F)(F)F)c2)c2c(C)nn(-c3cccc(F)c3)c2n1`, the activation was 19.5% (inactive). For `O=c1n(Cc2cccc(C(F)(F)F)c2)c2ccccc2c2nc(-c3ccccc3)nn12`, the activation was 5.18% (inactive). In the case of `Cc1ccc2c(=O)c(C(=O)c3cccc(Cl)c3)cn(CC(=O)NCc3ccccc3)c2n1`, the activation is reported as 0.234% (inactive). With `O=C(Cn1cc(SCc2ccccc2)c2ccccc21)N1CCCCC1` the activation was 0.868% (inactive). `c1ccc(COc2ccccc2CNCc2cccnc2)cc1` was tested, and the activation was 34.6% (active). `Cc1ccccc1OCc1ccc(-c2nc(C#N)c(N3CCCCC3)o2)o1` was tested, and the activation was 1.07% (inactive). `CCc1ccc(NC(=O)C2CCCN2S(=O)(=O)c2ccc3nc(-c4ccccc4)[nH]c3c2)cc1` (centres undefined) was tested, and the activation was 0.736% (inactive). In the case of `COCCNC(=O)c1ccc(Cn2c(SCC(=O)NCC3CCCO3)nc3ccc(Br)cc3c2=O)cc1` (centres undefined), the activation is reported as 2.13% (inactive). For `CCc1ccc(NC(=O)CN2CCC(C(=O)c3ccc(OC)cc3)CC2)cc1`, the activation was 2.75% (inactive). In the case of `Cc1ccc(Cl)cc1N1CCN(C(=O)c2cccn3c(=O)c4cc(Cl)ccc4nc23)CC1`, the activation is reported as 2.28% (inactive). For `Cc1ccc2c(=O)c(C(=O)c3ccc(Cl)cc3)cn(CC(=O)NC3CCCCC3)c2n1`, the activation was 1.93% (inactive). `N#Cc1nc(Nc2cccc(Cl)c2)nc(NC2CCCC2)n1` was tested, and the activation was 4.33% (inactive). `CCn1cc(C(=O)NCc2ccccc2)c(=O)c2cc(S(=O)(=O)N3CCCCC3)ccc21` was tested, and the activation was 1.41% (inactive). `CC(=O)N1c2ccccc2N(Cc2ccc([N+](=O)[O-])cc2)C(=O)C1(C)C` was tested, and the activation was 2.19% (inactive). For `Cc1ccc(-c2cc(C(F)(F)F)c(C#N)c(SCC(=O)Nc3ccccc3)n2)cc1`, the activation was 76.6% (active). For `Cc1ccc(C(=O)NC2CCN(C#N)CC2)cc1`, the activation was -0.099% (inactive). `COc1cc(N2CCCC2)c(OC)cc1/C=C(/C#N)c1cccc(Br)c1` was tested, and the activation was 34.6% (active).
